# The supplement of paper PMC8728848
# The full list was thinned out, with the strongest signals kept by preference.
# Experiments:
# Assay in all cases: glycan array binding signal (z-score within array); higher = stronger binding
# Conditions in all cases: glycan notation: IUPAC condensed, linker removed
# [1] = target: GlcNAc(b1-3)Gal(b1-4)GlcNAc(b1-3)Gal(b1-4)GlcNAc(b1-3)Gal(b1-4)GlcNAc(b1-2)Man(a1-3)[GlcNAc(b1-3)Gal(b1-4)GlcNAc(b1-3)Gal(b1-4)GlcNAc(b1-3)Gal(b1-4)GlcNAc(b1-2)Man(a1-6)]Man(b1-4)GlcNAc(b1-4)[Fuc(a1-6)]GlcNAc
# In short: (§1)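 Glycan array data were curated from 3228 arrays in the Consortium for Functional Glycomics database and kept only where the protein sequence was available. Glycan names were converted to IUPAC-condensed notation, and columns mapping to the same glycan were averaged. The binding signal is a within-array Z-score, averaged across arrays of the same protein sequence at different concentrations or buffers and across linkers. Negative Z-scores can be read as non-binding.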
# [2] = target: GlcNAc(b1-3)Gal(b1-4)GlcNAc(b1-3)Gal(b1-4)GlcNAc(b1-3)Gal(b1-4)GlcNAc(b1-3)Gal(b1-4)GlcNAc(b1-2)Man(a1-3)[GlcNAc(b1-3)Gal(b1-4)GlcNAc(b1-3)Gal(b1-4)GlcNAc(b1-3)Gal(b1-4)GlcNAc(b1-3)Gal(b1-4)GlcNAc(b1-2)Man(a1-6)]Man(b1-4)GlcNAc(b1-4)GlcNAc
# In short: as §1
# [3] = target: GlcNAc(b1-3)Gal(b1-4)GlcNAc(b1-3)Gal(b1-4)GlcNAc(b1-3)Gal(b1-4)GlcNAc(b1-3)Gal(b1-4)GlcNAc(b1-2)Man(a1-3)[GlcNAc(b1-3)Gal(b1-4)GlcNAc(b1-3)Gal(b1-4)GlcNAc(b1-3)Gal(b1-4)GlcNAc(b1-3)Gal(b1-4)GlcNAc(b1-2)Man(a1-6)]Man(b1-4)GlcNAc(b1-4)[Fuc(a1-6)]GlcNAc
# In short: as §1
# [4] = target: GlcNAc(b1-3)Gal(b1-4)GlcNAc(b1-3)Gal(b1-4)GlcNAc(b1-3)Gal(b1-4)GlcNAc(b1-3)Gal(b1-4)GlcNAc(b1-2)[GlcNAc(b1-3)Gal(b1-4)GlcNAc(b1-3)Gal(b1-4)GlcNAc(b1-3)Gal(b1-4)GlcNAc(b1-3)Gal(b1-4)GlcNAc(b1-6)]Man(a1-6)[GlcNAc(b1-3)Gal(b1-4)GlcNAc(b1-3)Gal(b1-4)GlcNAc(b1-3)Gal(b1-4)GlcNAc(b1-3)Gal(b1-4)GlcNAc(b1-2)Man(a1-3)]Man(b1-4)GlcNAc(b1-4)[Fuc(a1-6)]GlcNAc
# In short: as §1
# [5] = target: GlcNAc(b1-3)Gal(b1-4)GlcNAc(b1-3)[GlcNAc(b1-3)Gal(b1-4)GlcNAc(b1-3)]GalNAc
# In short: as §1
# [6] = target: GlcNAc(b1-3)Gal(b1-4)GlcNAc(b1-6)[Gal(b1-3)]GalNAc
# In short: as §1
# [7] = target: GlcNAc(b1-4)Gal(b1-4)GlcNAc
# In short: as §1
# [8] = target: GlcNAc(b1-6)Gal(b1-4)GlcNAc
# In short: as §1
# GlcNAc(b1-6)GalNAc = target: GlcNAc(b1-6)GalNAc
# In short: as §1
# [9] = target: Man(a1-2)Man(a1-3)[Man(a1-6)]Man(a1-6)[Man(a1-2)Man(a1-3)]Man(b1-4)GlcNAc(b1-4)GlcNAc
# In short: as §1
# [10] = target: Man(a1-3)[Man(a1-6)]Man(b1-4)GlcNAc(b1-4)GlcNAc
# In short: as §1
# [11] = target: Man(a1-3)[Man(a1-6)]Man(b1-4)GlcNAc(b1-4)[Fuc(a1-6)]GlcNAc
# In short: as §1
# [12] = target: Neu5Ac(a2-3)Gal(b1-3)[Fuc(a1-4)]GlcNAc
# In short: as §1
# [13] = target: Neu5Ac(a2-3)Gal(b1-3)[GlcNAc(b1-6)]GalNAc
# In short: as §1
# [14] = target: Neu5Ac(a2-3)Gal(b1-4)GlcNAc(b1-2)Man(a1-3)[Neu5Ac(a2-3)Gal(b1-4)GlcNAc(b1-2)Man(a1-6)]Man(b1-4)GlcNAc(b1-4)[Fuc(a1-6)]GlcNAc
# In short: as §1
# [15] = target: Neu5Ac(a2-3)Gal(b1-4)GlcNAc(b1-2)[Neu5Ac(a2-3)Gal(b1-4)GlcNAc(b1-4)]Man(a1-3)[GlcNAc(b1-4)][Neu5Ac(a2-3)Gal(b1-4)GlcNAc(b1-4)Man(a1-6)]Man(b1-4)GlcNAc(b1-4)GlcNAc
# In short: as §1
# [16] = target: Neu5Ac(a2-3)Gal(b1-4)GlcNAc(b1-3)Gal(b1-4)GlcNAc
# In short: as §1
# [17] = target: Neu5Ac(a2-3)Gal(b1-4)GlcNAc(b1-3)Gal(b1-4)GlcNAc(b1-2)Man(a1-3)[Neu5Ac(a2-3)Gal(b1-4)GlcNAc(b1-3)Gal(b1-4)GlcNAc(b1-2)Man(a1-6)]Man(b1-4)GlcNAc(b1-4)GlcNAc
# In short: as §1
# [18] = target: Neu5Ac(a2-3)GalNAc(b1-4)GlcNAc
# In short: as §1
# [19] = target: Neu5Ac(a2-6)Gal(b1-4)GlcNAc(b1-2)Man(a1-3)Man(b1-4)GlcNAc(b1-4)GlcNAc
# In short: as §1
# [20] = target: Neu5Ac(a2-6)Gal(b1-4)GlcNAc(b1-2)Man(a1-3)[Neu5Ac(a2-3)Gal(b1-4)GlcNAc(b1-2)Man(a1-6)]Man(b1-4)GlcNAc(b1-4)GlcNAc
# In short: as §1
# [21] = target: Neu5Ac(a2-6)Gal(b1-4)GlcNAc(b1-2)Man(a1-6)[GlcNAc(b1-2)Man(a1-3)]Man(b1-4)GlcNAc(b1-4)GlcNAc
# In short: as §1
# [22] = target: Neu5Ac(a2-8)Neu5Ac(a2-3)Gal(b1-4)Glc
# In short: as §1
# [23] = target: Neu5Gc(a2-3)Gal(b1-3)GlcNAc
# In short: as §1
# [24] = target: Neu5Gc(a2-3)Gal(b1-4)GlcNAc
# In short: as §1
# [25] = target: Neu5Gc(a2-8)Neu5Gc(a2-6)Gal(b1-4)GlcNAc
# In short: as §1
binder,measurement,setting,value
PpFlo2 (Pichia pastoris) (protein) MGSSHHHHHHSSGLVPRGSHMDDSGNGDNSDTAYGCDITTNAVDGFDATIYQYNANDLRLIRDPTFMSTGYLGRNVLNKISGVTVPGFNIWNPSSRTATVYGVKNVNYYNMVLELKGYFKADVSGDYKLTLSHIDDSSMLFFGKETAFKCCDAGSIPLNEAPTDYSLFTIKPSNQVNSEVISATQYLEAGKYYPVRIVFVNALERARFDFKLTIPSGAVLDDFQNYIYQFGDLDENSCHE,glycan array binding signal (z-score),[1],7.22
same,glycan array binding signal (z-score),[2],7.34
same,glycan array binding signal (z-score),[3],7.63
same,glycan array binding signal (z-score),[4],4.18
same,glycan array binding signal (z-score),[5],4.33
same,glycan array binding signal (z-score),[6],2.11
same,glycan array binding signal (z-score),[7],0.414
same,glycan array binding signal (z-score),[8],0.578
same,glycan array binding signal (z-score),GlcNAc(b1-6)GalNAc,0.967
same,glycan array binding signal (z-score),[9],-0.276
same,glycan array binding signal (z-score),[10],0.074
same,glycan array binding signal (z-score),[11],-0.248
same,glycan array binding signal (z-score),[12],-0.304
same,glycan array binding signal (z-score),[13],0.351
same,glycan array binding signal (z-score),[14],-0.271
same,glycan array binding signal (z-score),[15],-0.271
same,glycan array binding signal (z-score),[16],-0.293
same,glycan array binding signal (z-score),[17],-0.239
same,glycan array binding signal (z-score),[18],-0.302
same,glycan array binding signal (z-score),[19],-0.293
same,glycan array binding signal (z-score),[20],-0.271
same,glycan array binding signal (z-score),[21],2.77
same,glycan array binding signal (z-score),[22],-0.301
same,glycan array binding signal (z-score),[23],-0.301
same,glycan array binding signal (z-score),[24],-0.299
same,glycan array binding signal (z-score),[25],-0.273
